Experimental data as given in PubChem BioAssay AID743157 (Broad Institute, 2013).
Calls of active or inactive are those of the source.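 The calls were made as follows: active = cell killing, with a fitted active concentration at or below twice the top valid dose tested; inconclusive = flat fit with 30 to 70 percent signal loss, or poor fit; inactive = effect in the rising direction, plus the rest.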

experiment: A549 cell cytotoxicity, dose response, cytotoxicity control, CellTiter-Glo luminescence, dry powder, set 4 (AID 743157); conditions: A549 viability, CellTiter-Glo ATP luminescence, 72 h; series mostly up to 50 µM

Row | Structure (SMILES) | activity change, negative = cytotoxicity | outcome
1 | Cc1c(C(=O)O)sc2nc(/C=C/c3cccnc3N)[nH]c(=O)c12 | -7.98% [at 12 µM] (inactive) | –
2 | Cc1c(C(=O)O)sc2nc(/C=C/c3ccc(O)cn3)[nH]c(=O)c12 | 4.16% [at 1.2 µM] (inactive) | –
3 | Cc1c(C(=O)O)sc2nc(/C=C/c3ccc(N)nc3)[nH]c(=O)c12 | – | inactive
4 | Cc1c(C(=O)O)sc2nc(/C=C/c3ccccc3O)[nH]c(=O)c12 | – | inactive
5 | Cc1c(C(=O)O)sc2nc(/C=C/c3ccnc4ccccc34)[nH]c(=O)c12 | – | inactive
6 | Cc1c(C(=O)O)sc2nc(/C=C/C=C/c3ccccc3)[nH]c(=O)c12 | – | inactive
7 | Cc1c(C(=O)O)sc2nc(CCc3cccc(O)c3)[nH]c(=O)c12 | – | inactive
8 | Cc1c(C(=O)O)sc2nc(/C=C/C3CC3)[nH]c(=O)c12 | – | inactive
9 | COc1cccc(/C=C/c2nc3sc(C(=O)O)c(C)c3c(=O)[nH]2)c1 | – | inactive
10 | Cc1c(C(=O)O)sc2nc(/C=C/c3cccc(N4CCNCC4)c3)[nH]c(=O)c12 | – | inactive
11 | Cc1c(C(=O)O)sc2nc(/C=C/c3ccc4[nH]ccc4n3)[nH]c(=O)c12 | 6.14% [at 12 µM] (inactive) | –
12 | Cc1c(C(=O)O)sc2nc(/C=C/c3cccc([N+](=O)[O-])c3)[nH]c(=O)c12 | – | inactive
13 | Cc1c(C(=O)O)sc2nc(/C=C/c3cccc(C(N)=O)c3)[nH]c(=O)c12 | – | inactive
14 | Cc1c(C(=O)O)sc2nc(/C=C/c3cccc(F)c3)[nH]c(=O)c12 | – | inactive
15 | Cc1c(C(=O)O)sc2nc(/C=C/c3ccc4cc[nH]c4c3)[nH]c(=O)c12 | – | inactive
16 | Cc1c(C(=O)O)sc2nc(/C=C/c3cccc(=O)[nH]3)[nH]c(=O)c12 | – | inactive
17 | Cc1c(C(=O)O)sc2nc(/C=C/c3cc4ccccc4cn3)[nH]c(=O)c12 | – | inactive
18 | Cc1c(C(=O)O)sc2nc(/C=C/c3cccc(C(F)(F)F)c3)[nH]c(=O)c12 | – | inactive
19 | Cc1c(C(=O)O)sc2nc(/C=C/c3cccc(N)c3)[nH]c(=O)c12 | – | inactive
20 | Cc1c(C(=O)O)sc2nc(/C=C/c3ccc4[nH]ccc4c3)[nH]c(=O)c12 | – | inactive
21 | Cc1c(C(=O)O)sc2nc(/C=C/c3cccc(N4CCOCC4)n3)[nH]c(=O)c12 | – | inactive
22 | Cc1c(C(=O)O)sc2nc(/C=C/c3ccccc3)[nH]c(=O)c12 | – | inactive
23 | Cc1c(C(=O)O)sc2nc(/C=C/c3cccc(O)c3)[nH]c(=O)c12 | – | inactive
24 | Cc1c(C(=O)O)sc2nc(/C=C/c3ccncc3)[nH]c(=O)c12 | – | inactive
25 | Cc1c(C(=O)O)sc2nc(/C=C/c3cccc(C(=O)O)c3)[nH]c(=O)c12 | – | inactive
26 | Cc1c(C(=O)O)sc2nc(/C=C/c3cccnc3)[nH]c(=O)c12 | – | inactive
27 | Cc1c(C(=O)O)sc2nc(/C=C/c3ccccn3)[nH]c(=O)c12 | – | inactive
28 | Cc1c(C(=O)O)sc2nc(/C=C/c3cnc4ccccc4c3)[nH]c(=O)c12 | – | inactive
29 | Cc1c(C(=O)O)sc2nc(/C=C/c3cccc(OC(F)(F)F)c3)[nH]c(=O)c12 | – | inactive
30 | Cc1c(C(=O)O)sc2nc(/C=C/c3ccc4ccccc4c3)[nH]c(=O)c12 | – | inactive
